47 molecules from PubChem BioAssay AID686970 (National Center for Advancing Translational Sciences (NCATS), 2013) can be followed below.

The structures appear in SMILES notation. Hit rate of the full screen: of about 360,000 compounds, about 6,000 (1.7%) were called active. Not shown: some 8% with an inconclusive outcome. The sample holds actives, similar compounds and a random draw of the others, so the mix is not that of the screen. Values without a mark were called inactive. Calls come from the whole dose curve; as a rule, active = well fitted cell-killing curve with a large enough effect; inconclusive = small, poorly fitted or top-dose-only effect, or effect the other way; inactive = flat fitted curve, though single readings scatter.
Potency is the fitted concentration of half-maximal effect.

The nature of the assay: qHTS for induction of synthetic lethality in tumor cells producing 2HG: qHTS for the HT-1080-NT fibrosarcoma cell line.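 For activity, negative = less viability: 0% = DMSO-treated cells and -100% = media-only wells without cells.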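 Note: NT is the 2HG producing partner of a matched IDH1 knockdown line; nearly all actives have a fitted effect of over 55% in size.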 The note with it: HT-1080-NT fibrosarcoma viability, CellTiter-Glo ATP luminescence, 48 h; series mostly up to 46.1 µM; activity, negative = less viability: at the top concentration. The essentials: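 Read-out is CellTiter-Glo luminescence after 10 minutes at room temperature, following 48 hours' compound treatment of HT-1080-NT cells (750 cells/well, RPMI, 5% FBS, 37 degrees C).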
(In general: Quantitative high-throughput screening tests each substance at several concentrations.)
In the case of `CCOC(=O)/C(=N\Nc1ccccc1Cl)N(C)C1CCS(=O)(=O)C1` (configuration not stated), the “activity, negative = less viability” value was 7.09%. Still for that read-out and setting: the figure for `CC(C)(O)C1=C[N+](=O)CC=C1` is 0.401%; for `O=C(Nc1ccc(Cl)cc1)N1CCc2[nH]c3ccccc3c2C1` it is -22.4%.

For `CC(C)Cc1ccc(-c2cc3nc(NCc4cccc(Cl)c4)ccn3n2)cc1`, the Potency is 23.1 µM (active).

As to `O=C(NC(c1ccc(-c2ccccc2)cc1)c1cnccn1)C1CCN(CCOc2ccc(Cl)cc2Cl)CC1` (configuration not stated), the Potency was 20.6 µM (active). As to `O=C(NCc1ccc(F)cc1F)[C@@H]1CCCN1C(=O)[C@@H]1CCCN1C(=O)c1cccc(Cl)c1`, the “activity, negative = less viability” value was 10.8%.

In the case of `CCc1ccccc1NC(=O)CSc1nnc([C@@H](NC(=O)OC(C)(C)C)C(C)CC)o1` (some centres not stated), the “activity, negative = less viability” value was 2.65%. For `COC(=O)[C@H](CCSC)NC(=O)Nc1ccc(OC)cc1`, the “activity, negative = less viability” value was 7.07%. On the same count and under the same terms, in the case of `Cc1ccc(C)c(NC(=O)c2ccc3nccnc3c2)c1` it was -1.09%; in that of `CCOC(=O)c1c(NC(=O)COC(=O)c2ccc(S(=O)(=O)C(F)F)cc2)sc(C(=O)N(C)C)c1C`, 8.55%; in that of `COc1ccc(S(=O)(=O)N[C@@H]2C=C[C@@H](CC(=O)N3CCc4ccccc4C3)O[C@@H]2CO)cc1`, 5.92%.

In the case of `Oc1cc2c(cc1O)CN(C(=S)NCCc1ccc(Cl)cc1)CCC2`, the Potency is 31.6 µM (active).

Consider `COc1cccc(C(=O)Nc2nnc(S(=O)(=O)N3CCCCC3)s2)c1`, for which the “activity, negative = less viability” value is -9.49%. The same measure, in the same setting: the figure for `COc1cccc(-c2ccc3c(c2)N(Cc2ccccc2OC)C(=O)C(C)S3)c1` (configuration not stated) is 14%; for `CCCCN1C(=O)C(CC(=O)NC(c2ccccc2)c2ccccc2)CC(C(=O)N2CCOCC2)=C1C` (configuration not stated) it is 7.54%. On the same count and under the same terms, in the case of `COc1ccc(-c2ccc(C(=O)NC(C)C)c3occc23)c(C)c1` it was 4.35%. On the same count and under the same terms, in the case of `O=C(COC(=O)/C=C/c1ccc(Cl)cc1)NC1CCS(=O)(=O)C1` (configuration not stated) it was -11.7%.

As to `O=C(Nc1ccc(F)cc1)C1CCN(C(=O)c2ccc([N+](=O)[O-])cc2)CC1`, the “activity, negative = less viability” value was -4.07%. Regarding `CCCCCc1c(-c2ccc(OC)c(OC)c2)ncn1CCc1ccccc1OC`, the Potency is 20.6 µM (active). On to `COc1ccc2c(c1)c(=Cc1ccc(N(C)C)cc1)c1cc(-c3ccccc3)[n+](C)n12`, for which the Potency is 13 µM (active).

Take `COc1ccc2[nH]c(C(=O)N/N=C/c3cc(OC)c(OC)c(OC)c3)cc2c1`: the “activity, negative = less viability” value is -5.09%. With `CCN(CC)C(=O)C1=C(C)N(Cc2ccc(F)cc2)C(=O)C(CC(=O)NCc2cccc3ccccc23)C1` (configuration not stated), the “activity, negative = less viability” value was -8.28%. Still for that read-out and setting: the figure for `COc1cccc(-c2nc3nc(C)cc(C)n3c2NC2CCCCC2)c1` is 4.57%. As to `CCOC(=O)N1CCN(S(=O)(=O)c2ccc(C(=O)Nc3ccc(F)cc3F)cc2)CC1`, the Potency is 1.78 µM (active).

For `O=C(COc1ccc(S(=O)(=O)N2CCCC2)cc1[N+](=O)[O-])N1CCCCC1`, the “activity, negative = less viability” value was 3.38%. The same measure, in the same setting: the figure for `CC1(C)CC(=O)C=C(c2ccc(COC(=O)c3cc(F)cc(F)c3)cc2)C1=O` is -18.3%. Same read-out and setting: the figure for `Cn1nccc1NC(=O)Nc1ccc(OC(F)(F)F)cc1` is -1.39%. In the case of `CC(=O)OC[C@@H]1CN(Cc2ccccc2)C[C@H](n2cnc3c(NCc4ccco4)ncnc32)O1`, the “activity, negative = less viability” value is 1.85%. Same read-out and setting: the figure for `CCNC(=O)C1(C)CCCN1C(=O)c1ccc(N(C)C)cc1` (configuration not stated) is 14.3%. As for `O=C(CSCc1ccccc1)Nc1ccccc1`, the “activity, negative = less viability” value is 19.4%.

For the molecule `CN(C)CCOCCOc1ccc(Cl)c2ccccc12`, the Potency is 18.4 µM (active). As to `O=C(COc1cccc(Cl)c1)NCc1ccccc1`, the “activity, negative = less viability” value was 5.28%. On the same count and under the same terms, the figure for `Cc1ccccc1OS(=O)(=O)c1cccc([N+](=O)[O-])c1` is 10.1%; for `CC(=O)Nc1ccc(Nc2c([N+](=O)[O-])cc(S(C)(=O)=O)cc2[N+](=O)[O-])cc1` it is -24.2%.

Consider `CCc1nc2c(=O)[nH]cnc2o1`, for which the “activity, negative = less viability” value is 10%. With `CCCCN1C(=O)C(CC(=O)NCc2cccs2)CC(C(=O)N2CCCCCC2)=C1C` (configuration not stated), the “activity, negative = less viability” value is -1.24%. On to `CCOC(=O)c1c(NC(=S)SC)sc(C(=O)N2CCc3ccccc3C2)c1C`, for which the “activity, negative = less viability” value was -2.33%. On the same count and under the same terms, in the case of `CC(C)C[C@@H]1Cc2[nH][nH]c(=O)c2[C@H](CCc2ccccc2)O1` it was -14.8%; in that of `COCCNC(=O)c1cc2c(Br)ccc(Br)c2nc1N`, -6.43%; in that of `CC(O)(c1cccc(F)c1)c1nc(-c2ccc3c(c2)OCO3)cs1` (configuration not stated), -19.6%. For `CCc1nc(C)cn1S(=O)(=O)c1cc([N+](=O)[O-])ccc1Cl`, the Potency was 4.11 µM (active). `C(=C\c1ccccc1)/CSc1nnc(-c2cccnc2)n1Cc1ccco1`: the “activity, negative = less viability” value was 2.54%. The same measure, in the same setting: the figure for `CCc1nc2c(OCCc3cccc(OC)c3)cccn2c1N(C)C(=O)c1ccc(C)cc1` is -2.42%; for `NC(=O)c1ccccc1N(Cc1ccccc1)S(=O)(=O)c1ccccc1` it is 2.72%.

For `O=S(=O)([N-]c1nc2ccccc2nc1-[n+]1ccc(Cc2ccccc2)cc1)c1ccc(Br)s1`, the Potency is 14.6 µM (active). As to `CCCC(O)(CCC)C(=O)NN(C(=O)CCl)c1cccc(C)c1`, the Potency was 6.51 µM (active).

Turning to `O=C(Nc1cccc(C(F)(F)F)c1)c1ccc(N2CCNCC2)c([N+](=O)[O-])c1`, the Potency is 16.4 µM (active).
